In the library only some 3.5% were active in any assay of this set; here they are far more common.
TEAD-YAP inh: TEAD-YAP interaction inhibition; HEK-TIYL cells, TEAD-Gal4/YAP UAS-luciferase luminescence; inhibition, % at 9.12 µM; 1.4% of 640,000 active; AID 1259422; in the data active = inhibition above about 32%;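 note: 0% = median of test compound wells and 100% = reference inhibitor wells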
GPR151 activ: human GPR151 activation | Q8TDV0 | PathHunter beta-arrestin GPR151 cells, luminescence | activation, % at 11.2 µM | 1% of 650,000 active | AID 1508602; in the data active = activation above about 4.9%;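 note: 0% = median of compound wells and 100% = cells with positive control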
MITF primary: inhibitors of human MITF; O75030; AlphaScreen MITF homodimerization, bead proximity signal; inhibition, % at 2.6 µM; 0.91% of 650,000 active; in the data active = inhibition above about 50%;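 note: 0% = vehicle wells with protein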
FBW7 activator: human FBW7 E3 ligase activation, primary screen. 0.13% of 650,000 active. normalized activity (activation), % at 26.1 µM. AlphaScreen FBW7–phospho-cyclin E peptide binding, activator screen. Q969H0; in the data active = normalized activity above about 1.9%;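 note: purified mutant Fbw7 with reduced substrate affinity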
Target sequence (Q969H0 whole entry, looked up): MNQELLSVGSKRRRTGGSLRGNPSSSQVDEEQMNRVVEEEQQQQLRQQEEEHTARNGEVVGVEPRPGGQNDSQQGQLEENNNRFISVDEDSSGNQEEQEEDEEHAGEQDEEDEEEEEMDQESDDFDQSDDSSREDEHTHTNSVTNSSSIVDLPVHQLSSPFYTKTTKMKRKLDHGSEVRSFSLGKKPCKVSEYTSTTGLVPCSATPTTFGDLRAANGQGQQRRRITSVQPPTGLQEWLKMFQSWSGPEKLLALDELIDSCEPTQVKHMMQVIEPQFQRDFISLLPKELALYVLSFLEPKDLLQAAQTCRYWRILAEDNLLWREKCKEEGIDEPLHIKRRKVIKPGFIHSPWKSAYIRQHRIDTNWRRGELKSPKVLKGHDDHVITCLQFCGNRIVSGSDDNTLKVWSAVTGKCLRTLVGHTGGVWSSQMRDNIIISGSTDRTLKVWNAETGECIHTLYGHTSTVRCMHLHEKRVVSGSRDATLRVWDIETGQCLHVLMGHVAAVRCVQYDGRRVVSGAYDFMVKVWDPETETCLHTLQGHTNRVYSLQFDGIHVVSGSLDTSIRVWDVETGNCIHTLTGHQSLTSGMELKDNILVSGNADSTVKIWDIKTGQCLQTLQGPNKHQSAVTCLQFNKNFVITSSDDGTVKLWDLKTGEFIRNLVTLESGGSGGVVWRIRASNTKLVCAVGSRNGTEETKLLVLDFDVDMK
GPR151 conf act: confirmation of human GPR151 activators; shares compounds with GPR151 activ; GPR151 PathHunter beta-arrestin cells, luminescence, 90 min; % of EA-reagent control over plate median; activation, % at 11.2 µM; 6,700 tested, under 10 active;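 active = mean percent activation across replicates above the confirmation screen cutoff of 4.91%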
GPR119 counter: GPR119 activation, counter-screen for GPR151 activators | shares compounds with GPR151 activ | GPR119 PathHunter beta-arrestin cells, luminescence, 90 min; 0 = compound-well median, 100 = enzyme-acceptor control | activation, % at 11.2 µM | 0.3% of 6,700 active | AID 1508611;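 active = mean percent activation in the counterscreen above 29.09%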;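 note: counterscreen on off-target GPR119 to flag nonselective hits from the GPR151 activator screen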
Numbers without * were called inactive; ! = a repeat was not active.

COC(=O)C1=C(NC(=O)c2ccccc2Br)CCS1 was read as TEAD-YAP inh 1, GPR151 activ 5.0*, MITF primary 0, FBW7 activator 0, GPR151 conf act 0 and GPR119 counter 11.
`COCCCNc1nc2nonc2nc1N1CCN(C2CCCC2)CC1` gave TEAD-YAP inh 2, GPR151 activ 5.7*, MITF primary -1, FBW7 activator 0, GPR151 conf act 1 and GPR119 counter 11.
For O=S(=O)(c1ccc2ccccc2c1)N1CCN(Cc2cc(Br)ccc2O)CC1 the results were TEAD-YAP inh -11, GPR151 activ 0, MITF primary -1 and FBW7 activator 0.
Cc1ccc(CN(C)S(=O)(=O)c2ccc3ccccc3c2)cc1 was read as TEAD-YAP inh 9, GPR151 activ 2, MITF primary -4 and FBW7 activator 0.
`COc1cc(CN2CCCCCC2)c([N+](=O)[O-])cc1OC` gave TEAD-YAP inh 1, GPR151 activ 2, MITF primary 20 and FBW7 activator 0.
COc1ccc(-c2noc(CC(=O)Nc3ccc(C(C)C)cc3)n2)cc1 was read as TEAD-YAP inh -6, GPR151 activ 6.0*, MITF primary 2, FBW7 activator 0, GPR151 conf act 1 and GPR119 counter 2.
Screening O=C(Nc1nnc(N2CCCC2)s1)Nc1ccc(Br)cc1F returned TEAD-YAP inh -11, GPR151 activ 5.6*, MITF primary 0, FBW7 activator 0, GPR151 conf act 0 and GPR119 counter -3.
COc1ccc(NC2CC(=O)N(c3ccc(Cl)c(C(F)(F)F)c3)C2=O)cc1 (stereo unspecified) was read as TEAD-YAP inh 15, GPR151 activ 6.0*, MITF primary 3, FBW7 activator 0, GPR151 conf act 0 and GPR119 counter -8.
Screening CCC(C)NC(=O)CSc1nnc(-c2cccnc2)n1-c1cccc(OC)c1 (stereo unspecified) returned TEAD-YAP inh 13, GPR151 activ -1, MITF primary -1 and FBW7 activator 0.
O=S(=O)(CCN1CCc2nc(-c3cccnc3)nc(N3CCCC3)c2C1)c1ccccc1 was read as TEAD-YAP inh 11, GPR151 activ 8.4*, MITF primary 5, FBW7 activator 0, GPR151 conf act -1 and GPR119 counter -16.
Screening COc1ccc(N2CCN(C3CC(=O)NC3=O)CC2)cc1 (stereo unspecified) returned TEAD-YAP inh 12, GPR151 activ 6.3*, MITF primary 19, FBW7 activator 0, GPR151 conf act 2 and GPR119 counter 11.
Screening CC1CCN(c2nc(N3CCOCC3)nc(N3CCOCC3)n2)CC1 returned TEAD-YAP inh 8, GPR151 activ 8.9*, MITF primary 8, FBW7 activator 0, GPR151 conf act 0 and GPR119 counter -2.
Screening CCN(CC(N)=O)S(=O)(=O)c1cc(Cl)ccc1Cl returned TEAD-YAP inh -3, GPR151 activ 5.0*, MITF primary -15, FBW7 activator 0, GPR151 conf act 1 and GPR119 counter 3.
For COc1ccccc1OCC(=O)NCc1ccc(C)cc1 the results were TEAD-YAP inh -12, GPR151 activ 5.4*, MITF primary -3, FBW7 activator 1, GPR151 conf act 0 and GPR119 counter 4.
`O=C(CCl)OCC(COC(=O)CCl)(COC(=O)CCl)COC(=O)CCl` gave TEAD-YAP inh -2, GPR151 activ -1, MITF primary 6 and FBW7 activator 0.
Screening CCc1ccccc1-n1c(C)c(C)n2c3c(=O)n(CC)c(=O)n(C)c3nc12 returned TEAD-YAP inh 8, GPR151 activ 5.1*, MITF primary 4, FBW7 activator 0, GPR151 conf act 1 and GPR119 counter 3.
For CC(=O)Nc1ccc(N2CCOCC2)cc1 the results were TEAD-YAP inh -9, GPR151 activ 1, MITF primary -5 and FBW7 activator 0.
For COc1cc(C(=O)Nc2cc(C(=O)Nc3ccccc3SC)ccc2N2CC3CC(C2)c2cccc(=O)n2C3)cc(OC)c1OC (stereo unspecified) the results were TEAD-YAP inh -12, GPR151 activ 1, MITF primary 12 and FBW7 activator 0.
Screening CCN(CC)CCCCCCNc1cc(OC)cc2c(C)ccnc12 returned GPR151 activ -2.

From PubChem
